Reference: PubChem BioAssay AID1307 (SRMLSC, 2008)
In all, about 1,200 compounds went through this assay and fewer than 10 were called active.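 The calls were made as follows: active = inhibition reaching a set limit at one or more tested concentrations; inactive = inhibition under that limit at every dose.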 The list is a sample of the results. Entries with a potency or affinity are not part of this list.

Test: yeast RAM network inhibitors, dose response, S. cerevisiae (AID 1307);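 also: 0% = DMSO vehicle wells and 100% = 10 µM 1-NA-PP1 control; higher inhibition means more yeast growth since RAM block rescues cells from 5-FOA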
Conditions: S. cerevisiae RAM network URA3 reporter, 5-FOA growth OD615, stronger effect = higher value, yeast express analog-sensitive mutant Cbk1 kinase; at 100 µM unless noted

Max inhibition, inactive:
COc1ccc(C(=O)COC(=O)C(CCSC)NS(=O)(=O)c2ccc(Cl)cc2)cc1 (stereo unspecified) 2.78% [at 25 µM], COCCn1c(=NC(=O)c2sc3ccccc3c2Cl)sc2cc(S(N)(=O)=O)ccc21 4.98% [at 50 µM], CCOc1ccc(/C=C2/SC(=S)N(C(C(=O)O)c3ccccc3)C2=O)cc1OCC (stereo unspecified) 3.65%, Cc1ccc(-n2c(SCC(=O)N3CCCc4ccccc43)nnc2-c2cccnc2)c(C)c1 3.12% [at 50 µM], O=C(O)c1cc(Sc2ccc(Br)cc2)nc2ccccc12 4.44% [at 50 µM], CCCCc1ccc(N=N/C(C(=O)Nc2ccccc2OC)=C(/C)O)cc1 4.87% [at 50 µM], O=C(COC(=O)CCN1C(=O)/C(=C\C=C\c2ccccc2)SC1=S)Nc1ccc(Br)cc1 9.41%, O=C(Nc1ccn(Cc2cccc3ccccc23)n1)c1cccnc1 3.63%, CCN(CC)S(=O)(=O)c1cccc(-c2nnc(SCCCC(=O)c3ccccc3)o2)c1 3.65%, O/N=C/c1cc(Br)ccc1OCc1cccc(F)c1 1.58% [at 0.196 µM], COC(=O)c1scc(C)c1N/N=C(\C)c1ccc(F)cc1F 8.43%, CCCc1nn(C)c(C(=O)Nc2ccc(C(C)(C)C)cc2)c1Cl 3.4%, CCCCOn1c(C)c(C(=O)OCC)c2c3no[n+]([O-])c3ccc21 2.31%, O=C(NCc1ccc2c(c1)OCO2)c1cc(-c2ccccn2)nc2ccccc12 4.19% [at 3.125 µM], CC(C)(CNC(=S)NCCc1ccccc1)CNC(=S)NCCc1ccccc1 4.96%, CCOC(=O)C(C)Sc1cc(CS(=O)(=O)c2ccccc2)nc(-c2ccccc2)n1 (stereo unspecified) 5.53%, CCN(CC)S(=O)(=O)c1cc(NS(=O)(=O)c2c(Cl)cccc2Cl)ccc1C 3.03% [at 50 µM], Cc1ccccc1-c1nnn(CC(=O)Nc2ccc3c(c2)OCCO3)n1 4.6%, O=C(O)CCN1C(=O)/C(=C/c2cn(-c3ccccc3)nc2-c2cccs2)SC1=S 5.53%, COc1ccc(C(=O)/C=C/c2ccc(OC)c(COc3ccc(F)cc3)c2)cc1 5.41%, CC(CCc1ccccc1)NC(=O)CNC(=S)N(Cc1cccs1)C1CCCC1 (stereo unspecified) 3.28%, COc1ccc(-c2ccc(-c3noc(-c4cccc(OC)c4)n3)c(OC)n2)cc1 4.12%, CC1(C)CC(C(CCN(Cc2ccccc2)C(=O)c2ccco2)c2ccc(F)cc2)CCO1 (stereo unspecified) 4.56% [at 50 µM], C=C(C)COc1ccc(-c2[nH]ncc2Oc2ccccc2OCC)c(O)c1 3.4%, CCOC(=O)c1sc(-c2ccccc2)cc1NC(=O)c1ccc(S(=O)(=O)N(CCOC)CCOC)cc1 1.69% [at 12.5 µM], O=C1Nc2ccccc2/C1=N\N=C\C1=C(N2CCOCC2)C(=C\c2ccccc2)/CC1 19.6%, O=S(=O)(Nc1nc2ccccc2nc1Nc1ccc2c(c1)OCCO2)c1cccs1 5.19%, Cc1cc(C)c(C)c(S(=O)(=O)N2CCC(C(=O)OCC(=O)N3c4ccccc4NC(=O)C3(C)C)CC2)c1C 4.49%, CCOC(=O)c1ccc(NC(=O)Nc2ccc3c4c(cccc24)C(=O)N3CC)cc1 3.19%, CC(C)c1ccc(CNc2cc(N3CCCC3)ccc2[N+](=O)[O-])cc1 5.27%, CCCCc1ccc(-c2csc(/C(C#N)=C\c3ccc(C)o3)n2)cc1 5.43%, O=C(CN(Cc1cccs1)C(=O)CSc1nnc(COc2ccccc2)o1)NC1CCCC1 3.76%, COc1ccc(/C=C2\SC(=O)N(CCC(=O)Nc3ccccc3)C2=O)cc1OC 3.41%, Cc1cc2c(C)ccc(C)c2nc1SCC(=O)c1cccs1 5.59% [at 25 µM], COc1ccc(O[C@H]2C=C[C@@H](c3ccccc3)O[C@@H]2CO/N=C(\C)CCC(=O)OC[C@H]2O[C@H](c3ccccc3)C=C[C@@H]2Oc2ccc(OC)cc2)cc1 6.56%, Cc1ccc(S(=O)(=O)N2CCC(=O)N(C(COCc3cccc(C(F)(F)F)c3)C(C)C)CC2)cc1 (stereo unspecified) 2.65% [at 0.782 µM], CCOC(=O)c1c(NC(=O)CSc2nnc(-c3ccco3)o2)sc(C)c1C 4.63% [at 0.391 µM], CCOC(=O)c1cc(C(C)C)sc1NC(=O)COC(=O)CCS(=O)(=O)c1ccccc1 3.24% [at 50 µM], Cc1c(N=Nc2ccc(N(C)C)cc2)c(=O)n(-c2ccccc2)n1C 20.4%, COc1ccc(N(CC(=O)NCCSCc2ccco2)S(=O)(=O)c2ccc(C)cc2)cc1 4.74% [at 50 µM], Cc1ccc(N=C(NOCc2ccc(Cl)cc2Cl)c2nonc2N)c(C)c1 5.27%, CCOC(=O)c1sc(NC(=O)CSc2nnc(-c3ccc(OC)cc3)n2CCOC)nc1C 1.33% [at 0.782 µM], CCC(=O)NC(=S)Nc1ccc(NC(=S)NC(=O)c2ccccc2)cc1 5.34% [at 50 µM], O=C(CSc1nnc(-c2ccccc2Br)o1)N1CCc2ccccc2C1 2.54%, N#Cc1ccsc1NC(=O)COC(=O)CCCSc1nc2ccccc2s1 2.77% [at 50 µM], O=C(/C=C/c1cccc([N+](=O)[O-])c1)NCCSCc1ccccc1Cl 1.79% [at 6.25 µM], Clc1ccc(CSc2nnc(/C=C/c3ccccc3)o2)cc1 2.78% [at 25 µM], CCSc1ccc(-c2nn(-c3ccccc3)cc2/C=C(/C#N)C(=O)NCCCOC)cc1 13%, CCOC(=O)c1c(-c2cccs2)csc1NC(=O)COC(=O)c1c(C)noc1C 4.68%, Cc1ccc(NC2=Nc3ccccc3N3C2=Nc2c(c(C)nn2-c2ccccc2)C3c2ccc(O)c(O)c2)cc1 (stereo unspecified) 6.97%, COc1ccc(C(=O)CSc2nc(C(C)(C)C)nc3ccccc23)cc1 2.25% [at 1.563 µM], Cc1[nH]c2ccccc2c1/C=C/c1nc2ccccc2c(=O)n1-c1ccc([N+](=O)[O-])cc1 6.44%, N#Cc1nc(COc2ccccc2)oc1N1CCN(c2cccc(Cl)c2)CC1 3.36% [at 50 µM], O=C(COC(=O)c1ccc(-c2ccccc2)cc1)Nc1ccccc1-c1ccccc1 4.8% [at 50 µM], CC(C)(C)OC(=O)NCCCCCNC(=O)c1[nH]cnc1C(=O)N[C@@H](Cc1ccccc1)C(=O)OCc1ccccc1 6.61%, CCOc1ccc(NS(=O)(=O)c2ccc(NC(=S)NC(=O)CC(C)C)cc2)cc1 3.65% [at 0.196 µM], COc1cc(CC(NC(C)=O)C(=O)NC2CCN(c3c(Cc4ccccc4)c(C)nc4ncnn34)CC2)cc(OC)c1 (stereo unspecified) 3.02% [at 25 µM], O=C(/C=C/c1ccccc1)N1CCN(c2cccc(Cl)n2)CC1 6.02%, CCOC(=O)c1c(C)[nH]c(C(=O)C(C)Sc2ccc(Cl)cc2)c1C (stereo unspecified) 2.41% [at 12.5 µM], O=C(CSCc1ccc(Cl)cc1)Nc1cccc(C(=O)Nc2ccccc2C(=O)O)c1 1.32% [at 0.196 µM], CCOc1ccc(NC(=O)CSc2nnc(-c3ccccc3Cl)n2Cc2ccco2)cc1 1.32% [at 0.782 µM], C=CCN1C(=O)C(Cc2ccc(C)cc2)S/C1=N/N=C/c1ccco1 (stereo unspecified) 6.91%, CC(=O)c1cc(C(=O)c2ccccc2)sc1Nc1ccccc1 6.93%, CCOC(=O)c1c(-c2cccc([N+](=O)[O-])c2)csc1NC(=O)CCCOc1ccccc1OC 2.67% [at 50 µM], COc1ccc(CN(CCC(c2ccccc2)c2ccco2)C(=O)c2ccco2)cc1 (stereo unspecified) 4.81% [at 6.25 µM], COc1ccccc1NC(=O)C(Sc1ccccc1)c1ccccc1 (stereo unspecified) 2.18% [at 50 µM], CCOC(=O)/C(=C/c1ccc(N2CCC(c3ccccc3)=N2)cc1)C(C)=O 3.75%, O=C(COC(=O)C1(c2ccccc2F)CCCC1)Nc1ncc(C(F)(F)F)cc1Cl 2.79% [at 0.196 µM], CCOC(=O)c1cnc(SC)nc1Oc1cccc(NC(=O)c2ccc(C)cc2)c1 5.83% [at 50 µM], CCCC(CCC)=NNc1ccc(S(=O)(=O)Nc2ccccc2OC)cc1[N+](=O)[O-] 3.78% [at 0.391 µM], Cc1cccc(COCC(Cc2ccccc2)N2CCN(C(=O)c3ccc(C(F)(F)F)cc3)CCC2=O)c1 (stereo unspecified) 3.28% [at 0.782 µM], Cc1ccc(NC(=O)COC(=O)CCC(=O)c2ccc(C(C)(C)C)cc2)c([N+](=O)[O-])c1 2.67% [at 0.196 µM], CCOC(=O)c1sc(NC(=O)CCCn2nc([N+](=O)[O-])cc2C)c(C(=O)OCC)c1C 4.45% [at 0.782 µM], CCCCCCCCNC(=O)/C(C#N)=C/c1ccc(SC)cc1 5.43%, CCOC(=O)C(C)(C)N(Cc1cccc(C)c1)S(=O)(=O)c1cccc([N+](=O)[O-])c1 2.41% [at 50 µM], O=C(Nc1ccccc1-c1nnc(SCc2ccccc2)o1)c1ccccc1 4.39% [at 3.125 µM]
